Laboratory results as given in PubChem BioAssay (NCI).
Compounds without any hit were thinned out: in the full panel of roughly 79,000, 15% have a hit. The source made the active and inactive calls. Rule as the data show it: active = growth inhibition above about 70%; inactive = the rest. Starred links: 1 amine or outer side, 2 acyl side, 3 side chain; linkers in the order of their positions; H or OH if unused. Positions of bridges follow the written chain, without caps; N, C: chain ends. Non-standard residues stand in square brackets, D forms with d. Residues, ends and D or L forms follow the SMILES beside them. Chains are numbered I, II in the order given. Actinocin(9to1) = Cc1c2oc3c(C)ccc(C(=O)[*:1])c3nc-2c(C(=O)[*:2])c(N)c1=O; aThr = C[C@H](O)[C@H](N)C(=O)O; NMeV = CN[C@H](C(=O)O)C(C)C; Sar = CNCC(=O)O

Experiments:
[1] = NCI Yeast Anticancer Drug Screen. Data for the wt1 strain (AID 149);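 also: 0% = growth of vehicle-treated wt1 cultures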; settings: S. cerevisiae wt1 strain (SPY 50644) growth inhibition, active compounds read high
Procedure, shortened: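 wt1 yeast, compound-treated; % growth inhibition vs vehicle control.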

[2] = NCI Yeast Anticancer Drug Screen. Data for the rad50EPP+ strain (AID 151);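 also: 0% = growth of vehicle-treated control cultures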; settings: S. cerevisiae rad50 mutant strain, active compounds read high
Procedure, shortened: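 Yeast strain carrying rad50 alteration (rad50EPP+) exposed to compounds; growth inhibition measured relative to vehicle-treated controls.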

[3] = NCI Yeast Anticancer Drug Screen. Data for the rad50 strain (AID 155);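 also: 0% = growth of vehicle-only cultures of the same strain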; settings: S. cerevisiae rad50 strain growth inhibition, active compounds read high
Procedure, shortened: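 Genetically altered yeast (DNA repair pathway); compound treatment; growth inhibition vs vehicle ctrl.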

[4] = NCI Yeast Anticancer Drug Screen. Data for the mec2-1 strain (AID 157); settings: S. cerevisiae mec2-1 strain, active compounds read high
Procedure, shortened: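 mec2-1 yeast strain, carrying an alteration in DNA damage repair or cell cycle control, was exposed to compounds; growth inhibition was measured relative to vehicle-treated controls.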

[5] = NCI Yeast Anticancer Drug Screen. Data for the rad14 strain (AID 159);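 also: 0% = growth of vehicle-treated control cultures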; settings: S. cerevisiae rad14 strain growth inhibition, active compounds read high
Procedure, shortened: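 Test compounds were applied to a repair-deficient yeast strain. Its growth was then compared with that of cultures given vehicle alone, and inhibition was expressed relative to those controls.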

[6] = NCI Yeast Anticancer Drug Screen. Data for the sgs1 mgt1 strain (AID 161);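 also: 0% = growth of cultures given vehicle only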; settings: S. cerevisiae sgs1 mgt1 strain, active compounds read high
Procedure, shortened: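 Percent growth inhibition was derived by comparing compound-exposed mutant yeast with vehicle-exposed cultures. The strain carries alterations in DNA damage repair.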

[7] = NCI Yeast Anticancer Drug Screen. Data for the CLN2oe strain (AID 163);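 also: 0% = growth of vehicle-only control cultures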; settings: S. cerevisiae CLN2oe strain, active compounds read high
Procedure, shortened: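 Yeast cells carrying a defined cell-cycle control alteration were exposed to test compounds. Growth inhibition was scored against vehicle-treated control cultures.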

[8] = NCI Yeast Anticancer Drug Screen. Data for the cln2 rad14 strain (AID 165);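 also: 0% = growth equal to vehicle treated cultures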; settings: S. cerevisiae cln2 rad14 strain, active compounds read high
Procedure, shortened: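 Yeast carrying cln2 and rad14 alterations (cell cycle control and DNA damage repair) were exposed to compounds. Growth inhibition was measured against vehicle-treated controls.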

[9] = NCI Yeast Anticancer Drug Screen. Data for the bub3 strain (AID 167); settings: S. cerevisiae bub3 mutant strain, active compounds read high
Procedure, shortened: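 Yeast carrying a defined mutation is treated with each compound, and growth is compared with that of vehicle-exposed cells to give inhibition.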

[10] = NCI Yeast Anticancer Drug Screen. Data for the wt2 strain (AID 169);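 also: 0% = growth of vehicle-treated yeast cultures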; settings: S. cerevisiae wt2 strain growth inhibition, active compounds read high
Procedure, shortened: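 Yeast cells were exposed to test compounds, and growth inhibition was measured relative to vehicle-treated controls.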

[11] = NCI Yeast Anticancer Drug Screen. Data for the mlh1 strain (AID 171);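 also: 0% = growth of vehicle-treated control cultures of the same strain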; settings: S. cerevisiae mlh1 strain growth inhibition, active compounds read high
Procedure, shortened: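 Yeast carrying a defined genetic alteration in DNA damage repair or cell cycle control were exposed to test compounds. Growth inhibition was measured relative to vehicle-treated controls.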

[12] = NCI Yeast Anticancer Drug Screen. Data for the sgs1 strain (AID 173);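 also: 0% = growth of vehicle-only control cultures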; settings: S. cerevisiae sgs1 mutant, active compounds read high
Procedure, shortened: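 Yeast mutant strains carrying defined defects in DNA damage repair or cell cycle control were exposed to test compounds. Growth inhibition was scored against vehicle-treated controls.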

[13] = NCI Yeast Anticancer Drug Screen. Data for the mlh1 rad18 strain (AID 175); settings: S. cerevisiae mlh1 rad18 strain growth inhibition, active compounds read high
Procedure, shortened: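 Growth inhibition of the yeast strain was measured after compound exposure and expressed relative to vehicle-treated controls. The strain carries defined defects in DNA damage repair.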

[14] = NCI Yeast Anticancer Drug Screen. Data for the rad18 strain (AID 177); settings: S. cerevisiae rad18 mutant growth inhibition, active compounds read high
Procedure, shortened: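 Yeast carrying a defined DNA damage repair alteration were exposed to compounds. Growth inhibition was expressed relative to vehicle-treated controls.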

[15] = at 5.0 µM (retest, dose inferred, filed as 0.5)
[16] = at 50.0 µM (retest, dose inferred, filed as 5.0)

Measured: growth inhibition

CCN(CC)c1cccc(Nc2nc3ccccc3s2)c1
active: [9]; [16] 83% | [9]; at 50.0 µM 89.8%
inactive: [1]; at 1.2 µM 8% | [1]; at 3.7 µM 10% | [1]; at 11.0 µM 6% | [1]; at 33.0 µM 7% | [1]; at 100.0 µM 5% | [2]; at 1.2 µM -9% | [2]; at 3.7 µM 0% | [2]; at 11.0 µM -2% | [2]; at 33.0 µM 1% | [2]; at 100.0 µM 19% | [3]; at 1.2 µM 8% | [3]; at 3.7 µM 9% | [3]; [15] -4% | [3]; at 11.0 µM 5% | [3]; at 33.0 µM 7% | [3]; [16] 2% | [3]; at 50.0 µM 1.6% | [3]; at 100.0 µM 7% | [4]; at 1.2 µM 13% | [4]; at 3.7 µM 14% | [4]; [15] -5% | [4]; at 11.0 µM 15% | [4]; at 33.0 µM 16% | [4]; [16] 1% | [4]; at 50.0 µM 7.7% | [4]; at 100.0 µM 8% | [5]; at 1.2 µM 7% | [5]; at 3.7 µM 7% | [5]; at 11.0 µM 7% | [5]; at 33.0 µM 7% | [5]; at 100.0 µM 7% | [6]; [15] 3% | [6]; [16] 21% | [6]; at 50.0 µM 17.4% | [7]; at 1.2 µM -3% | [7]; at 3.7 µM 1% | [7]; at 11.0 µM -1% | [7]; at 33.0 µM -4% | [7]; at 100.0 µM -10% | [8]; [15] -9% | [8]; [16] -1% | [8]; at 50.0 µM -7.1% | [9]; at 1.2 µM 0% | [9]; at 3.7 µM -1% | [9]; [15] 32% | [9]; at 11.0 µM 5% | [9]; at 33.0 µM 14% | [9]; at 100.0 µM 30% | [10]; at 1.2 µM -1% | [10]; at 3.7 µM -1% | [10]; at 11.0 µM -1% | [10]; at 33.0 µM -2% | [10]; at 100.0 µM -3% | [11]; at 1.2 µM 10% | [11]; at 3.7 µM 9% | [11]; at 11.0 µM 10% | [11]; at 33.0 µM 9% | [11]; at 100.0 µM 8% | [12]; at 1.2 µM 8% | [12]; at 3.7 µM 7% | [12]; at 11.0 µM 7% | [12]; at 33.0 µM 7% | [12]; at 100.0 µM 5% | [13]; [15] 4% | [13]; [16] 20% | [13]; at 50.0 µM 25.1% | [14]; at 1.2 µM 7% | [14]; at 3.7 µM 7% | [14]; at 11.0 µM 6% | [14]; at 33.0 µM 3% | [14]; at 100.0 µM 1%

Cc1c2oc3c(C)ccc(C(=O)N[C@@H]4C(=O)N[C@H](C(C)C)C(=O)N5CCC[C@H]5C(=O)N(C)CC(=O)N(C)[C@@H](C(C)C)C(=O)O[C@H]4C)c3nc-2c(C(=O)N[C@@H]2C(=O)N[C@H](C(C)C)C(=O)N3CCC[C@H]3C(=O)N(C)CC(=O)N(C)[C@@H](C(C)C)C(=O)O[C@H]2C)c(N)c1=O (I: [aThr][dV]P[Sar][NMeV] / II: [aThr][dV]P[Sar][NMeV]; ester I:1-I:C, II:1-II:C; linker I:N-II:N via Actinocin(9to1))
active: [1]; at 33.0 µM 95% | [1]; at 100.0 µM 95% | [2]; at 11.0 µM 94% | [2]; at 33.0 µM 97% | [2]; at 100.0 µM 99% | [3]; at 11.0 µM 92% | [3]; at 33.0 µM 98% | [3]; [16] 98% | [3]; at 50.0 µM 91.2% | [3]; at 100.0 µM 99% | [4]; at 11.0 µM 84% | [4]; at 33.0 µM 97% | [4]; [16] 99% | [4]; at 50.0 µM 93% | [4]; at 100.0 µM 98% | [5]; at 11.0 µM 75% | [5]; at 33.0 µM 97% | [5]; at 100.0 µM 98% | [6]; [16] 97% | [6]; at 50.0 µM 92.5% | [7]; at 11.0 µM 94% | [7]; at 33.0 µM 97% | [7]; at 100.0 µM 99% | [8]; [16] 92% | [8]; at 50.0 µM 89.3% | [9]; at 11.0 µM 90% | [9]; at 33.0 µM 96% | [9]; [16] 96% | [9]; at 50.0 µM 92% | [9]; at 100.0 µM 98% | [11]; at 11.0 µM 94% | [11]; at 33.0 µM 98% | [11]; at 100.0 µM 99% | [12]; at 11.0 µM 91% | [12]; at 33.0 µM 97% | [12]; at 100.0 µM 99% | [13]; [16] 98% | [13]; at 50.0 µM 90.5% | [14]; at 11.0 µM 92% | [14]; at 33.0 µM 96% | [14]; at 100.0 µM 98%
inactive: [1]; at 1.2 µM 0% | [1]; at 3.7 µM 19% | [1]; at 11.0 µM 58% | [2]; at 1.2 µM 2% | [2]; at 3.7 µM 53% | [3]; at 1.2 µM 9% | [3]; at 3.7 µM 59% | [3]; [15] 65% | [4]; at 1.2 µM 1% | [4]; at 3.7 µM 29% | [4]; [15] 53% | [5]; at 1.2 µM 3% | [5]; at 3.7 µM 32% | [6]; [15] 24% | [7]; at 1.2 µM 8% | [7]; at 3.7 µM 32% | [8]; [15] 34% | [9]; at 1.2 µM 3% | [9]; at 3.7 µM 28% | [9]; [15] 24% | [11]; at 1.2 µM 2% | [11]; at 3.7 µM 28% | [12]; at 1.2 µM 3% | [12]; at 3.7 µM 30% | [13]; [15] 61% | [14]; at 1.2 µM -2% | [14]; at 3.7 µM 18%
